CtBP-E1A blk: qHTS Assay for Inhibitors of the CtBP/E1A Interaction; CtBP / adenovirus E1A interaction (AlphaScreen); AlphaScreen GST-E1A/His-CtBP binding, 1536-well; hits give low values; activity change, % (concentration not given with the values); hit rate 0.49% among 340,000; AID 651724, 2012; in the data active = activity change below about -65%; inconclusive = mostly about -30% to -63%
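Homogeneous bead-based format: GST-tagged E1A captured on glutathione donor beads, His-tagged CtBP on nickel acceptor beads; compounds precede bead addition by 2 h at 37 °C.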
TDP1 inh: qHTS Assay for Inhibitors of Tyrosyl-DNA Phosphodiesterase (TDP1); Tyrosyl-DNA phosphodiesterase 1 (Homo sapiens), Q9NUW8; AID 485290, 2010; recombinant TDP1, AlphaScreen DNA substrate cleavage; Potency, µM (titrated, usually from 130 µM), inactives show at the highest dose activity change, negative = inhibition, most hits filed as inhibitors; hit rate 0.28% among 350,000; note: potency is the fitted concentration of half-maximal effect; nearly all actives have a fitted effect of over 40% in size
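Signal: AlphaScreen proximity between streptavidin donor and anti-FITC acceptor beads on intact substrate. Reaction: Tdp1 1 nM, substrate 15 nM final, 5 min RT after 15 min compound preincubation.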
Six1-Eya2 inh: qHTS Assay for Inhibitors of the Six1/Eya2 Interaction | AlphaScreen GST-Six1/His-Eya2 binding, biochemical; hits give low values | activity change, % (test concentration not listed) | hit rate 0.56% among 360,000; in the data active = activity change below about -65%; inconclusive = mostly about -30% to -63%
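GST-Six1 + His-Eya2 (5X stock: 250/500 nM); Tris pH 8.0, 300 mM NaCl, 0.05% BSA, 0.02% Tween 20; GSH donor/Ni acceptor beads; 1 h 37 °C dark; AlphaScreen readout.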
TDP1 cell noCPT: qHTS for Inhibitors of human tyrosyl-DNA phosphodiesterase 1 (TDP1): qHTS in cells in absence of CPT. AID 686978, 2013. DT40 Tdp1-/- hTDP1 cells, no CPT, ATP luminescence, 48 h. hit rate 15% among 420,000. Potency, µM (top dose mostly 46.2 µM), inactives show at the top dose activity change, negative = growth inhibition, most hits filed as inhibitors; note: potency is the fitted concentration of half-maximal effect; nearly all actives have a fitted effect of over 55% in size
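Cells were dispensed at 400 per well, compounds added by pin tool, plates incubated ≥48 hr at 37 °C, then CellTiter-Glo added for 30 min at room temperature before luminescence reading. Line: DT40 Tdp1-/- complemented with hTDP1; camptothecin omitted.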
IL1B secr inh: qHTS for Inhibitors of Inflammasome Signaling: IL-1-beta AlphaLISA Primary Screen. AID 743279, 2014. THP-1 LPS/ATP IL-1B secretion, AlphaLISA, 16 h; hits give low values. activity change, % at 57.5 µM. hit rate 4.7% among 360,000; in the data active = activity change below about -50%; inconclusive = mostly about -30% to -49%
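Secreted IL-1B measured by AlphaLISA bead assay after 16 h compound exposure of THP-1 cells; compounds (final up to 57.5 uM) added 1 h before LPS (250 ng/mL) and ATP (1.25 mM) stimulation; lower signal means less secretion.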
DT40 TDP1 CPT: qHTS for Inhibitors of human tyrosyl-DNA phosphodiesterase 1 (TDP1): qHTS in cells in presence of CPT | AID 686979, 2013 | chicken DT40 Tdp1-/-;hTDP1 cells + 20 nM CPT, ATP luminescence, 48 h | Potency, µM (top dose mostly 46.2 µM), for the others: at the top dose activity change, negative = growth inhibition, hits mostly inhibitors | hit rate 12% among 420,000; note: potency is the fitted concentration of half-maximal effect; nearly all actives have a fitted effect of over 55% in size
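Cell growth measured by CellTiter-Glo luminescence after a minimum 48 h, 37 C compound exposure with 20 nM CPT in Tdp1-knockout DT40 cells stably expressing hTDP1, seeded 400/well; qHTS titration format.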
* hit, by the source's call; ? = inconclusive; . = not tested or not shown; ! = a repeat was not active; [ ] = another dose, or the depositor's remark. The list is not random: actives were taken first. Their share in the collection is about 18%. Unless noted, calls come from the whole dose curve; as a rule, active = well fitted curve in the direction sought with a large enough effect; inconclusive = small, poorly fitted or top-dose-only effect, or another doubt; inactive = no such curve, though single readings can be large; an effect the other way counts as inactive or inconclusive. % is set by controls: 0 for no effect and ±100 for the full control effect.

SMILES	CtBP-E1A blk	TDP1 inh	Six1-Eya2 inh	TDP1 cell noCPT	IL1B secr inh	DT40 TDP1 CPT
CCOC(=O)c1sc2c(c1C)c(=O)n(CCO)c(=O)n2Cc1ccccc1	.	.	-13	16µM*	-1	15µM*
Cc1ccc(-c2nn3c(C)nnc3s2)cc1NC(=O)CSc1ccc(Cl)cc1	7	3%	1	18µM*	23	?
CCOC(=O)C1(Cc2cccc(OC)c2)CCCN(S(=O)(=O)N(C)C)C1 (stereo not given)	6	.	5	-12%	33	12%
O=[N+]([O-])c1ccc(Sc2cccc3cccnc23)c([N+](=O)[O-])c1	-98*	9%	-94*	4.6µM*	0	4.6µM*
Cc1cn([C@H]2C[C@H](O)[C@@H](CNCc3cnc(N4CCOCC4)nc3)O2)c(=O)[nH]c1=O	0	.	6	-2%	7	8%
CCN(CC)S(=O)(=O)c1ccc(Cl)c(C(=O)Nc2ccc(Cl)cc2[N+](=O)[O-])c1	-13	8%	?	4.6µM*	?	5.8µM*
Cn1cccc1/C=N/NC(=O)c1sc2cc(Cl)ccc2c1Cl	.	5%	.	.	.	.
O=C(COc1nsnc1N1CCOCC1)Nc1ccc(Br)cc1	-14	2%[0.0935 µM]	-25	21µM*	-10	?
COc1ccc(CNC(C)(C)C)cc1Cl	9	3%	0	-6%	-8	5%
O=C(c1ccc(S(=O)(=O)Cc2ccccc2F)c([N+](=O)[O-])c1)N1CCCCCC1	-13	2%	-18	23µM*	-79*	?
C[C@@H]1CN([C@@H](C)CO)C(=O)c2cc(C#CC(C)(C)O)cnc2O[C@@H]1CN(C)C(=O)c1ccccc1F	7	.	5	-3%	-26	6%
CCOc1ccc(OCCn2c(S(=O)(=O)O)nc3c(N)ncnc32)cc1	-3	.	5	18%	3	-5%
Cc1ccc(NC(=O)c2cc(=O)[nH]c3ccccc23)cc1	-16	.	-16	23%	-8	-2%
COc1ccc(-n2c(=S)[nH]c3cc(C(=O)Nc4ccc(F)cc4)ccc3c2=O)c(OC)c1	-6	3%	-9	?	?	16µM*
Cc1ccc(N(C(=O)CNC(=O)c2ccco2)C(C(=O)NC2CCCCC2)c2cccnc2)cc1C (stereo not given)	23	10%	0	2%	-13	0%
Cc1nn2c(NCc3ccccn3)cc(C(C)C)nc2c1-c1ccccc1	.	7%	4	?	0	16µM*
Cc1cc(C(=O)Nc2sc(C)c(-c3ccc(F)cc3)c2C(N)=O)no1	-11	6%	-14	-14%	0	-16%
CCCSc1nnc2c(n1)OC(c1ccc(Br)s1)Nc1ccccc1-2 (stereo not given)	.	.	.	-28%	.	-8%
CC(C)Cc1cc(-c2ccco2)c(C#N)c(N)n1	3	4%	4	-2%	-8	10%
Cc1nc2c(OCc3ccc(Cl)cc3Cl)cccn2c1N(C)Cc1cccs1	-6	.	-5	?	?	?
Clc1nc(CN2CCCCC2)nc2sc3c(c12)CCCC3	.	0%	-1	10µM*	?	?
